Data: the supplement of paper PMC9262897, “Low-cost anti-mycobacterial drug discovery using engineered E. coli” (Nature Communications, 2022)
Counter-ions that a name gives are not always drawn. ± gives the standard deviation of the averaged measurements.

System: E. coli TESEC Alr+ wild-type control
Experiment: growth (OD600 after 10 h); higher = more growth (less inhibition)
Details: compound 0.1 mM; raw OD600 reference: median of DMSO wells 0.49, cell-free background 0.052
Experimental: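 TESEC Mtb Alr E. coli (ΔaraC ΔtolC ΔentC Δalr ΔdadX, arabinose-inducible Mtb Alr) or the Alr+ wild-type control strain, grown in defined M9-fructose medium without D-alanine in 96-well plates with Prestwick library compounds at 0.1 mM and 1% DMSO. Low Alr induction is 0.1 µM arabinose and high induction is 10 mM arabinose.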

Row | Compound | growth
1 | CC[C@@]1([C@@H]2O[C@@H]([C@H]3O[C@@](O)(CO)[C@H](C)C[C@@H]3C)C[C@@H]2C)CC[C@H]([C@]2(C)CC[C@]3(C[C@H](O)[C@@H](C)[C@@H]([C@@H](C)[C@@H](OC)[C@H](C)C(=O)O)O3)O2)O1 [Monensin sodium salt] | 0.408 ± 0.05
2 | C[C@]12CCC(=O)C=C1CC[C@@H]1[C@@H]2C(=O)C[C@]2(C)C(=O)CC[C@@H]12 [Adrenosterone] | 0.533 ± 0.083
3 | C[C@]12N[C@H](Cc3ccccc31)c1ccccc12 [Dizocilpine maleate] | 0.54 ± 0.094
4 | CC1C=CC=CCCC=CC=CC=CC=CC(OC2OC(C)C(O)C(N)C2O)CC2OC(O)(CC(O)C(O)CCC(O)CC(O)CC(O)CC(=O)OC(C)C(C)C1O)CC(O)C2C(=O)O (stereo not given) [Nystatine] | 0.471 ± 0.021
5 | c1ccc2c(c1)OCC(C1=NCCN1)O2 (stereo not given) [Idazoxan hydrochloride] | 0.598 ± 0.015
6 | Clc1ccc(C(OCCN2CCCCC2)c2ccccc2)cc1 (stereo not given) [Cloperastine hydrochloride] | 0.413 ± 0.033
7 | Oc1cc(Cl)ccc1Oc1ccc(Cl)cc1Cl [Triclosan] | 0.0516 ± 0.0015
8 | CN1[C@@H]2CC[C@H]1C[C@@H](OC1c3ccccc3CCc3ccccc31)C2 [Deptropine citrate] | 0.04883 ± 0.00038
9 | CN[C@@H]1[C@@H](O)[C@@H](O[C@@H]2[C@@H](O)[C@H](O[C@H]3O[C@H](CN)CC[C@H]3N)[C@@H](N)C[C@H]2N)OC[C@]1(C)O.CN[C@@H]1[C@@H](O)[C@@H](O[C@@H]2[C@@H](O)[C@H](O[C@H]3O[C@H]([C@@H](C)N)CC[C@H]3N)[C@@H](N)C[C@H]2N)OC[C@]1(C)O.CN[C@@H]1[C@@H](O)[C@@H](O[C@@H]2[C@@H](O)[C@H](O[C@H]3O[C@H]([C@@H](C)NC)CC[C@H]3N)[C@@H](N)C[C@H]2N)OC[C@]1(C)O [Gentamicine sulfate] | 0.0643 ± 0.0096
10 | CC(Cc1ccc(O)cc1)NCC(O)c1cc(O)cc(O)c1 (stereo not given) [Fenoterol hydrobromide] | 0.575 ± 0.046
11 | CCN[C@@H](C)Cc1cccc(C(F)(F)F)c1 [Dexfenfluramine hydrochloride] | 0.466 ± 0.025
12 | CC(C)c1c(CN(C)C(C)Cc2ccccc2)n(C)n(-c2ccccc2)c1=O (stereo not given) [Famprofazone] | 0.443 ± 0.019
13 | CCCC[N+]1(C)[C@@H]2CC(OC(=O)[C@H](CO)c3ccccc3)C[C@H]1[C@@H]1O[C@@H]12 (stereo not given in full) [Butylscopolammonium (n-) bromide] | 0.531 ± 0.1
14 | CCCN1C[C@H](CSC)C[C@@H]2c3cccc4[nH]cc(c34)C[C@H]21 [Pergolide mesylate] | 0.529 ± 0.017
15 | CN(C)[C@@H]1C(=O)C(C(N)=O)=C(O)[C@@]2(O)C(=O)C3=C(O)c4c(O)ccc(Cl)c4[C@@](C)(O)[C@H]3C[C@@H]12 [Chlortetracycline hydrochloride] | 0.0491 ± 0.00036
16 | CN1CCN(C(=O)OC2c3nccnc3C(=O)N2c2ccc(Cl)cn2)CC1 (stereo not given) [Zopiclone] | 0.454 ± 0.011
17 | Cc1cccc(C)c1NC1=NCCCS1 [Xylazine] | 0.487 ± 0.05
18 | CCC(=O)O[C@H]1CC[C@H]2[C@@H]3CCC4=CC(=O)CC[C@]4(C)[C@H]3CC[C@]12C [Testosterone propionate] | 0.351 ± 0.039
19 | CCN(CC)C(C)C(=O)c1ccccc1 (stereo not given) [Amfepramone hydrochloride] | 0.556 ± 0.038
20 | C=CC[C@]1(O)CC[C@H]2[C@@H]3CCC4=CC(=O)CCC4=C3C=C[C@@]21C [Altrenogest] | 0.293 ± 0.0069

Row | Compound | growth
21 | O=C1CC[C@@]2(O)[C@H]3Cc4ccc(O)c5c4[C@@]2(CCN3CC2CC2)[C@H]1O5 [Naltrexone hydrochloride dihydrate] | 0.496 ± 0.022
22 | C1CCc2nnnn2CC1 [Pentylenetetrazole] | 0.46 ± 0.054
23 | CN(C)C(=O)Oc1cc(OC(=O)N(C)C)cc(C(O)CNC(C)(C)C)c1 (stereo not given) [Bambuterol hydrochloride] | 0.618 ± 0.051
24 | CC(C)CC(N(C)C)C1(c2ccc(Cl)cc2)CCC1 (stereo not given) [Sibutramine HCl] | 0.602 ± 0.091
25 | CC(C)[N+](C)(CCC(C(N)=O)(c1ccccc1)c1ccccc1)C(C)C [Isopropamide iodide] | 0.516 ± 0.045
26 | CC(=O)OCC(=O)[C@H]1CC[C@H]2[C@@H]3CC[C@H]4C[C@H](O)CC[C@]4(C)[C@H]3C(=O)C[C@]12C [Alfadolone acetate] | 0.474 ± 0.013
27 | CCN(C)C(=O)Oc1cccc([C@H](C)N(C)C)c1 [Rivastigmine] | 0.504 ± 0.066
28 | O=c1[nH]c2ccccc2n1CCCN1CCC(n2c(=O)[nH]c3cc(Cl)ccc32)CC1 [Domperidone] | 0.406 ± 0.011
29 | O=c1[nH]c2ccccc2n1C1CCN(CCCC(c2ccc(F)cc2)c2ccc(F)cc2)CC1 [Pimozide] | 0.52 ± 0.043
30 | C#CCN(C)[C@H](C)Cc1ccccc1 [Selegiline hydrochloride] | 0.441 ± 0.043
31 | CCn1cc(C(=O)O)c(=O)c2cc3c(cc21)OCO3 [Oxolinic acid] | 0.0605 ± 0.0014
32 | C[C@]12CCC(=O)C=C1C=C[C@@H]1[C@@H]2CC[C@@]2(C)[C@H]1CC[C@@]2(O)CCC(=O)O [Canrenoic acid potassium salt] | 0.502 ± 0.031
33 | C[C@@H]1O[C@@H](O[C@@H]2C=C3CC[C@@H]4[C@H](CC[C@]5(C)[C@@H](c6ccc(=O)oc6)CC[C@]45O)[C@@]3(C)CC2)[C@H](O)[C@H](O)[C@H]1O [Proscillaridin A] | 0.626 ± 0.018
34 | CN1C[C@H](C(=O)N[C@]2(C)O[C@@]3(O)[C@@H]4CCCN4C(=O)[C@H](Cc4ccccc4)N3C2=O)C[C@@H]2c3cccc4[nH]cc(c34)C[C@H]21 [Dihydroergotamine tartrate] | 0.1077 ± 0.001
35 | C[C@]12CC[C@H](O)C[C@@H]1CC[C@@H]1[C@@H]2CC[C@]2(C)C(=O)CC[C@@H]12 [Epiandrosterone] | 0.252 ± 0.013
36 | O[C@@H]1CCCC[C@H]1N1CCC(c2ccccc2)CC1 [L(-)-vesamicol hydrochloride] | 0.521 ± 0.091
37 | O=c1[nH]oc2c1CCNC2 [THIP Hydrochloride] | 0.539 ± 0.087
38 | CCC1(C)CC(=O)NC(=O)C1 [Bemegride] | 0.467 ± 0.024
39 | CNCC(O)c1ccc(O)cc1 (racemic) [(+,-)-Synephrine] | 0.58 ± 0.057
40 | OC(c1ccccc1)(c1ccccc1)C1CCNCC1 [Azacyclonol] | 0.523 ± 0.032
